Several values for one entry are separate records, joined by “and”; a condition that tells them apart may be missing. Equal entries are not always repeated. Inconclusive results are not listed. Activity calls are given as the source filed them. Calls come from the whole dose curve; as a rule, active = well fitted curve in the direction sought with a large enough effect; inconclusive = small, poorly fitted or top-dose-only effect, or another doubt; inactive = no such curve, though single readings can be large; an effect the other way counts as inactive or inconclusive. *1 amine or outer side, *2 acyl side, *3 side chain or, on linkers, in order; H or OH if unused. Where a SMILES comes first, the peptide text is derived from it. Bridges are numbered along the chain shown (N, C = ends). [ ]: non-standard residue; d: D form. The star is where a group is joined. X5 = NC1=N[C@@H]([C@H](N[*:1])C(=O)[*:2])C[C@H](O)N1; ΔAla(Z-3-ureido) = NC(=O)N/C=C(\N)C(=O)O; β3hOrn = NCCC[C@H](N)CC(=O)*; Dap = NC[C@H](N)C(=O)O
How the values were obtained:
CRL-7250 = normal cell line; assay: Cytotoxic Profiling of Annotated Libraries Using Quantitative High-Throughput Screening (AID 1296008); details: Five cell lines viability, CellTiter-Glo ATP luminescence, 48-72 h; stronger effect = lower value; note: nearly all actives have a fitted effect of over 60% in size
Summary of the method: (§1)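 Cytotoxicity was measured as CellTiter-Glo ATP luminescence, read after 10 min at room temperature. Compound treatment of the cells lasted 48 or 72 hr at 37 degrees Celsius in a qHTS format.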

HEK293 = assay: as above; details: Five cell lines viability, CellTiter-Glo ATP luminescence, 48-72 h; max response: stronger effect = lower value
Summary of the method: as §1

HaCat [1] = assay: as above; details: Five cell lines viability, CellTiter-Glo ATP luminescence, 48-72 h; stronger effect = lower value
Summary of the method: as §1

KB-3-1 = assay: as above; details: Five cell lines viability, CellTiter-Glo ATP luminescence, 48-72 h; max response: stronger effect = lower value
Summary of the method: as §1

NIH3T3 [2] = assay: as above; details: Five cell lines viability, CellTiter-Glo ATP luminescence, 48-72 h; max response: stronger effect = lower value
Summary of the method: as §1

MCC-13 = assay: qHTS assay to identify novel small-molecules to repurpose for Merkel cell carcinoma treatment (AID 1296009); details: MCC and control cell lines, CellTiter-Glo viability, 72 h; series mostly up to 46 µM; note: nearly all actives have a fitted effect of over 60% in size
Summary of the method: (§2)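 Cell viability measured by CellTiter-Glo following 72 hr compound treatment at 37 degree celsius, with NPC and MIPE libraries tested in 8- and 11-point concentration series.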

MCC-26 = assay: as above; details: MCC and control cell lines, CellTiter-Glo viability, 72 h; series mostly up to 46 µM
Summary of the method: as §2

MKL-1 = assay: as above; details: MCC and control cell lines, CellTiter-Glo viability, 72 h; series mostly up to 46 µM
Summary of the method: as §2

MKL-2 = assay: as above; details: MCC and control cell lines, CellTiter-Glo viability, 72 h; series mostly up to 46 µM
Summary of the method: as §2

UISO = assay: as above; details: MCC and control cell lines, CellTiter-Glo viability, 72 h; series mostly up to 46 µM
Summary of the method: as §2

WaGa = assay: as above; details: MCC and control cell lines, CellTiter-Glo viability, 72 h; series mostly up to 46 µM
Summary of the method: as §2

C33A = assay: Primary qHTS to identify gynecologic anti-cancer compounds using libraries of approved drugs and bioactive compounds (AID 1345084); details: Gynecologic cancer cell panel viability, ATPlite luminescence, 48 h; series mostly up to 57.5 µM; note: nearly all actives have a fitted effect of over 55% in size
Summary of the method: (§3)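 In this quantitative HTS, cell killing is estimated from loss of ATP-dependent luciferase light. Cells see five compound concentrations over a 48 h exposure.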

CAOV3 = assay: as above; details: Gynecologic cancer cell panel viability, ATPlite luminescence, 48 h; series mostly up to 57.5 µM
Summary of the method: as §3

CASKI = assay: as above; details: Gynecologic cancer cell panel viability, ATPlite luminescence, 48 h; series mostly up to 57.5 µM
Summary of the method: as §3

Es-2 = assay: as above; details: Gynecologic cancer cell panel viability, ATPlite luminescence, 48 h; series mostly up to 57.5 µM
Summary of the method: as §3

Hek293T = assay: as above; details: Gynecologic cancer cell panel viability, ATPlite luminescence, 48 h, control line for the selectivity index; series mostly up to 57.5 µM
Summary of the method: as §3

HACAT [3] = assay: qHTS assay to identify novel small-molecules to repurpose for Merkel cell carcinoma treatment (AID 1296009); details: MCC and control cell lines, CellTiter-Glo viability, 72 h; at 44.8 µM (top of the series); note: nearly all actives have a fitted effect of over 60% in size
Summary of the method: as §2

HeLa = assay: Primary qHTS to identify gynecologic anti-cancer compounds using libraries of approved drugs and bioactive compounds (AID 1345084); details: Gynecologic cancer cell panel viability, ATPlite luminescence, 48 h; series mostly up to 57.5 µM; note: nearly all actives have a fitted effect of over 55% in size
Summary of the method: as §3

NIH3T3 [4] = assay: qHTS assay to identify novel small-molecules to repurpose for Merkel cell carcinoma treatment (AID 1296009); details: MCC and control cell lines, CellTiter-Glo viability, 72 h; at 44.8 µM (top of the series); note: nearly all actives have a fitted effect of over 60% in size
Summary of the method: as §2
% is set by controls: 0 for no effect and ±100 for the full control effect.

Nc1ccc(N=Nc2ccccc2)c(N)n1
inactive: outcome (CRL-7250) | max response (HEK293) 4.3% | max response (HaCat [1]) 0.77% | max response (KB-3-1) 1.52% | max response (NIH3T3 [2]) -0.826% | outcome (MCC-13) | outcome (MCC-26) | outcome (MKL-1) | outcome (MKL-2) | outcome (UISO) | outcome (WaGa) | Potency (C33A) | Potency (CAOV3) | Potency (CASKI) | Potency (Es-2) | Potency (Hek293T)

CC(=O)[C@H]1CC[C@H]2[C@@H]3C=CC4=CC(=O)CC[C@@]4(C)[C@H]3CC[C@]12C
inactive: max response (KB-3-1) -2.63%

CC1CC(OC(=O)C(O)c2ccccc2)CC(C)(C)C1 (stereo unspecified)
inactive: outcome (HaCat [1]) | max response (KB-3-1) 19.9% and -6.72% | max response (NIH3T3 [2]) 2.78% | outcome (HACAT [3]) | Potency (C33A) | Potency (CAOV3) | Potency (CASKI) | Potency (Es-2) | Potency (HeLa) | Potency (Hek293T)

O=C1CC[C@@H](C(=O)N[C@H]2C[C@@H]2c2ccccc2)N1
inactive: max response (KB-3-1) -13%

CC[C@@H](C)[C@H](N)C(=O)O
inactive: max response (KB-3-1) -7.63%

CC[C@H]1OC(=O)[C@H](C)[C@@H](O[C@H]2C[C@@](C)(OC)[C@@H](O)[C@H](C)O2)[C@H](C)[C@@H](O[C@@H]2O[C@H](C)C[C@H](N(C)C)[C@H]2O)[C@](C)(O)C[C@@H](C)CN(C)[C@H](C)[C@@H](O)[C@]1(C)O
inactive: max response (KB-3-1) -8.69%

CCN(CC)CCOCCOC(=O)C(CC)(CC)c1ccccc1
inactive: outcome (CRL-7250) | outcome (HaCat [1]) | max response (NIH3T3 [2]) 0.0854% | outcome (HACAT [3]) | Potency (C33A) | Potency (CAOV3) | Potency (CASKI) | Potency (Es-2) | Potency (HeLa) | Potency (Hek293T)

O=C(c1cc2ccccc2o1)N1CCN(Cc2ccccc2)CC1
inactive: max response (KB-3-1) -3.18%

COC(=O)C(CN)c1c[nH]c2ccc(OC)cc12 (stereo unspecified)
inactive: max response (KB-3-1) 9.41%

COc1ccccc1N1CCN(CCCC(=O)c2ccc(F)cc2)CC1
inactive: max response (KB-3-1) -4.67%

CCCCCCCCCCCCCCCCOCCOCCOCCOCCOCCOCCOCCOCCOCCOCCOCCOCCOCCOCCOCCOCCOCCOCCOCCOCCO
inactive: max response (KB-3-1) -16.1%

CN(C)CCCSc1ccccc1NC(=O)/C=C/c1ccccc1
inactive: max response (CRL-7250) -4.07% | outcome (HaCat [1]) | max response (KB-3-1) -0.0858% | outcome (HACAT [3]) | outcome (MCC-13) | outcome (MCC-26) | outcome (MKL-1) | outcome (MKL-2) | outcome (UISO) | outcome (WaGa) | Potency (C33A) | Potency (CAOV3) | Potency (CASKI) | Potency (Es-2) | Potency (HeLa) | Potency (Hek293T)

O=C1c2ccccc2C(=O)c2c1ccc(O)c2O
inactive: max response (CRL-7250) -3.43% | max response (HaCat [1]) 4.09% | max response (KB-3-1) -6.82% | max response (NIH3T3 [2]) -5.2% | outcome (MCC-13) | outcome (MCC-26) | outcome (MKL-1) | outcome (MKL-2) | outcome (UISO) | Potency (C33A) | Potency (CAOV3) | Potency (CASKI) | Potency (Es-2) | Potency (HeLa) | Potency (Hek293T)

C[C@]12CC[C@@H]3c4ccc(OC(=O)c5ccccc5)cc4CC[C@H]3[C@@H]1CC[C@@H]2O
inactive: outcome (CRL-7250) | max response (HEK293) -10% | max response (HaCat [1]) -1.32% | max response (KB-3-1) -12.6% | outcome (NIH3T3 [2]) | outcome (NIH3T3 [4]) | Potency (C33A) | Potency (CAOV3) | Potency (CASKI) | Potency (Es-2) | Potency (Hek293T)

CC/C=C\C/C=C\C/C=C\C/C=C\C/C=C\C/C=C\CCC(=O)O
inactive: max response (KB-3-1) 0.95%

COC(=O)CC[C@H](N)C(=O)O
inactive: max response (KB-3-1) 0.526%

CCOC(=O)Oc1c(OC)cc(C(=O)O[C@@H]2C[C@@H]3CN4CCc5c([nH]c6cc(OC)ccc56)[C@H]4C[C@@H]3[C@H](C(=O)OC)[C@H]2OC)cc1OC
inactive: max response (KB-3-1) 3.08%

NCCC[C@H](N)CC(=O)N[C@H]1CNC(=O)[C@H]([C@H]2C[C@H](O)NC(N)=N2)NC(=O)/C(=C/NC(N)=O)NC(=O)[C@H](CO)NC(=O)[C@H](CO)NC1=O (β3hOrn-[Dap]SS[ΔAla(Z-3-ureido)][X5]; lactam 1-C)
inactive: max response (KB-3-1) -0.188%

N[C@@H](Cc1cc(I)c(Oc2ccc(O)c(I)c2)c(I)c1)C(=O)O
inactive: Potency (C33A) | Potency (CASKI) | Potency (Es-2) | Potency (HeLa) | Potency (Hek293T)

O=P(O)(O)O
inactive: max response (KB-3-1) 2.99%

O=C(NNCS(=O)(=O)O)c1ccncc1
inactive: max response (KB-3-1) -1.07%

OCCCNc1ccccc1
inactive: max response (KB-3-1) 2.06%

CC[C@H](C)[C@@H]1NC(=O)[C@H](Cc2ccc(O)cc2)NC(=O)[C@@H](N)CSSC[C@@H](C(=O)N2CCC[C@H]2C(=O)N[C@@H](CC(C)C)C(=O)NCC(N)=O)NC(=O)[C@H](CC(N)=O)NC(=O)[C@H](CCC(N)=O)NC1=O
inactive: max response (KB-3-1) 3.76%

C=C1[C@H](CO)[C@@H](O)C[C@@H]1n1cnc2c(=O)[nH]c(N)nc21
inactive: Potency (C33A) | Potency (CAOV3) | Potency (CASKI) | Potency (Es-2) | Potency (HeLa) | Potency (Hek293T)

NC[C@H]1O[C@H](O[C@H]2[C@H](O)[C@@H](O[C@H]3O[C@H](CO)[C@@H](O)[C@H](N)[C@H]3O)[C@H](N)C[C@@H]2N)[C@H](N)C[C@@H]1O
inactive: max response (KB-3-1) -4.68%

CC(C)Cc1ccc([C@@H](C)C(=O)NS(C)(=O)=O)cc1
inactive: max response (KB-3-1) 3.61%

CC(C)[C@@H]1CC[C@@H](C)C[C@H]1OC(=O)c1ccccc1O
inactive: max response (KB-3-1) -4.38%

CN[C@@H]1[C@H](O[C@H]2[C@H](O[C@H]3[C@H](O)[C@@H](O)[C@H](N=C(N)N)[C@@H](O)[C@@H]3N=C(N)N)O[C@@H](C)[C@]2(O)C=O)O[C@@H](CO)[C@H](O)[C@H]1O
inactive: max response (KB-3-1) 22.5%

O=C(O)c1ccc(OCCn2ccnc2)cc1
inactive: max response (KB-3-1) 6.76%

O=C(O)[C@H]1C(=CCO)O[C@H]2CC(=O)N12
inactive: max response (KB-3-1) 8.73%

C=CC1=C(C(=O)O)N2C(=O)[C@@H](NC(=O)/C(=N\O)c3csc(N)n3)[C@H]2SC1 (stereo in doubt)
inactive: max response (KB-3-1) 5.78% and -12.7%

CO[C@H]1C[C@@H]2CC[C@@H](C)[C@@](O)(O2)C(=O)C(=O)N2CCCC[C@H]2C(=O)O[C@H]([C@H](C)C[C@@H]2CC[C@@H](OC(=O)C(C)(CO)CO)[C@H](OC)C2)CC(=O)[C@H](C)/C=C(\C)[C@@H](O)[C@@H](OC)C(=O)[C@H](C)C[C@H](C)/C=C/C=C/C=C/1C
inactive: Potency (C33A) | Potency (CAOV3) | Potency (CASKI) | Potency (Es-2) | Potency (HeLa) | Potency (Hek293T)

O=C1C2CC3CC1CC(O)(C3)C2
inactive: max response (KB-3-1) 2.59%

Cc1cccc(Nc2ncccc2C(=O)O)c1C
inactive: max response (KB-3-1) 14.2%

CN[C@@H]1[C@@H](O[C@H]2O[C@H](CO)[C@@H](N)[C@H](O)[C@H]2O)O[C@H]2C[C@@H](N)[C@@H](O[C@H]3[C@H](O)[C@@H](O)[C@H](N)C[C@@H]3N)O[C@@H]2[C@@H]1O
inactive: max response (KB-3-1) 9.56%

— PubChem BioAssay (NCATS)
